Laboratory results published in PubChem BioAssay (NCATS).
Results filed as inconclusive are left out. Active and inactive are the calls of the source. Calls come from the whole dose curve; as a rule, active = well fitted curve in the direction sought with a large enough effect; inconclusive = small, poorly fitted or top-dose-only effect, or another doubt; inactive = no such curve, though single readings can be large; an effect the other way counts as inactive or inconclusive.

What was measured:
[1] = qHTS of pediatric cancer cell lines to identify multiple opportunities for drug repurposing: Primary screen for Saos-2 cells (AID 1347097); note: nearly all actives have a fitted effect of over 40% in size
Outline: (§1)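 500-1,000 cells/well; 5 h pre-incubation 37 °C/5% CO2; compound pinned; 48 h; CellTiter-Glo, 15 min RT; luminescence. MIPE 11-pt from 0.78 nM, NPC 8-pt from 0.59 nM final. Bortezomib 2.3 µM final as positive control.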

[2] = qHTS of pediatric cancer cell lines to identify multiple opportunities for drug repurposing: Primary screen for SK-N-SH cells (AID 1347098); note: nearly all actives have a fitted effect of over 65% in size; note: potency is the fitted concentration of half-maximal effect
Outline: (§2)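 Cells (500-1,000/well) rested 5 h, then received compounds for 48 h; metabolically active cells were measured by CellTiter-Glo luminescence. Final concentrations spanned up to 46 µM (MIPE, 11-point) or 0.59 nM-46 µM (NPC, 8-point) in primary screens, 11-point in follow-ups.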

[3] = qHTS of pediatric cancer cell lines to identify multiple opportunities for drug repurposing: Primary screen for NB1643 cells (AID 1347099); note: nearly all actives have a fitted effect of over 50% in size
Outline: as §1

[4] = qHTS of pediatric cancer cell lines to identify multiple opportunities for drug repurposing: Primary screen for LAN-5 cells (AID 1347100)
Outline: (§3)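 Viability after 48 h compound treatment at 37C, 500-1,000 cells/well, read as ATP luminescence with CellTiter-Glo. Primary screens used 11-point (MIPE, 0.78 nM-46 µM) or 8-point (NPC, 0.59 nM-46 µM) final concentrations; follow-up screens used 11-point dilutions.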

[5] = qHTS of pediatric cancer cell lines to identify multiple opportunities for drug repurposing: Primary screen for BT-12 cells (AID 1347101); note: nearly all actives have a fitted effect of over 25% in size
Outline: as §2

[6] = qHTS of pediatric cancer cell lines to identify multiple opportunities for drug repurposing: Primary screen for Rh18 cells (AID 1347102); note: nearly all actives have a fitted effect of over 65% in size
Outline: as §3

[7] = qHTS of pediatric cancer cell lines to identify multiple opportunities for drug repurposing: Primary screen for OHS-50 cells (AID 1347103); note: nearly all actives have a fitted effect of over 40% in size
Outline: as §2

[8] = qHTS of pediatric cancer cell lines to identify multiple opportunities for drug repurposing: Primary screen for RD cells (AID 1347104); note: nearly all actives have a fitted effect of over 55% in size
Outline: as §1

[9] = qHTS of pediatric cancer cell lines to identify multiple opportunities for drug repurposing: Primary screen for MG 63 (6-TG R) cells (AID 1347105); note: nearly all actives have a fitted effect of over 50% in size
Outline: as §1

[10] = qHTS of pediatric cancer cell lines to identify multiple opportunities for drug repurposing: Primary screen for control Hh wild type fibroblast cells (AID 1347106);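 note: series mostly up to about 46 µM; a drop in luminescence marks cytotoxicity and a rise apparent proliferation; nearly all actives have a fitted effect of over 55% in size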
Outline: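 Cells (500-1,000/well) in growth media were settled 5 h at 37 degrees C, then given compounds for 48 h. Viability was read as CellTiter-Glo luminescence. Primary runs used MIPE at 11 points (0.78 nM-46 µM) and NPC at 8 points (0.59 nM-46 µM); follow-ups used 11 points.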

[11] = qHTS of pediatric cancer cell lines to identify multiple opportunities for drug repurposing: Primary screen for Rh30 cells (AID 1347107); note: series mostly up to about 46 µM; nearly all actives have a fitted effect of over 75% in size
Outline: as §3

[12] = qHTS of pediatric cancer cell lines to identify multiple opportunities for drug repurposing: Primary screen for Rh41 cells (AID 1347108);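 note: series mostly up to about 46 µM; luminescence drop marks cytotoxic hits; nearly all actives have a fitted effect of over 70% in size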
Outline: as §1

[13] = qHTS of pediatric cancer cell lines to identify multiple opportunities for drug repurposing: Confirmatory screen for NB1643 cells (AID 1347109); note: nearly all actives have a fitted effect of over 45% in size
Outline: as §3

[14] = qHTS of pediatric cancer cell lines to identify multiple opportunities for drug repurposing: Confirmatory screen for A673 cells (AID 1347110); note: nearly all actives have a fitted effect of over 65% in size
Outline: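 qHTS titration format: primary MIPE 0.78 nM-46 µM (11 pts), NPC 0.59 nM-46 µM; confirmation 11 pts. 48 h, CTG luminescence.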

[15] = qHTS of pediatric cancer cell lines to identify multiple opportunities for drug repurposing: Confirmatory screen for SK-N-MC cells (AID 1347111);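 note: cells exposed to compound for 48 h before the readout; nearly all actives have a fitted effect of over 70% in size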
Outline: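 SK-N-MC cells at 500-1,000 cells/well in growth media were pre-incubated 5 h, then exposed to compounds at 11-point dilutions for 48 h at 37 degrees C, 5% CO2. Viability was read as CellTiter-Glo luminescence.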

[16] = qHTS of pediatric cancer cell lines to identify multiple opportunities for drug repurposing: Confirmatory screen for BT-12 cells (AID 1347112); note: nearly all actives have a fitted effect of over 55% in size
Outline: as §3

[17] = qHTS of pediatric cancer cell lines to identify multiple opportunities for drug repurposing: Confirmatory screen for DAOY cells (AID 1347114); note: nearly all actives have a fitted effect of over 65% in size
Outline: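 Viability measured as metabolically active cells via CellTiter-Glo luminescence following 48 hours of compound exposure, 11-point dilutions in confirmatory testing. 500-1,000 cells/well plated 5 hours before dosing; controls were DMSO and 2.3 µM bortezomib.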

[18] = qHTS of pediatric cancer cell lines to identify multiple opportunities for drug repurposing: Confirmatory screen for NB-EBc1 cells (AID 1347115); note: nearly all actives have a fitted effect of over 45% in size
Outline: as §3

Measured: Potency

C#CCN(C)Cc1ccccc1
inactive: [1] | [2] | [3] | [4] | [5] | [6] | [7] | [8] | [9] | [10] | [11] | [12]

CCCCC(CC)COC(=O)c1ccccc1O (centres undefined)
inactive: [1] | [2] | [3] | [4] | [5] | [6] | [9] | [10] | [11] | [12]

NC(=O)c1ncn([C@@H]2O[C@H](CO)[C@@H](O)[C@H]2O)n1
inactive: [1] | [2] | [3] | [4] | [5] | [10] | [11] | [12]

O=C1NS(=O)(=O)c2ccccc21
inactive: [1] | [2] | [3] | [4] | [5] | [6] | [9] | [10] | [11] | [12]

Cc1ncc([N+](=O)[O-])n1CC(O)CCl (centres undefined)
inactive: [1] | [2] | [3] | [5] | [6] | [7] | [8] | [9] | [10] | [11] | [12]

O=C1O[C@H]([C@@H](O)CO)C(O)=C1O
inactive: [1] | [2] | [3] | [4] | [5] | [6] | [8] | [9] | [10] | [12]

CS(=O)(=O)c1ccc([C@@H](O)[C@@H](CF)NC(=O)C(Cl)Cl)cc1
inactive: [1] | [2] | [3] | [4] | [7] | [8] | [9] | [10] | [11] | [12]

CC1=C(C/C=C(\C)CCC[C@H](C)CCC[C@H](C)CCCC(C)C)C(=O)c2ccccc2C1=O
inactive: [1] | [2] | [3] | [4] | [5] | [6] | [8] | [9] | [10] | [11] | [12]

CC(C)(C(=O)O)c1ccc(C(O)CCCN2CCC(C(O)(c3ccccc3)c3ccccc3)CC2)cc1 (centres undefined)
inactive: [1] | [2] | [3] | [5] | [6] | [7] | [8] | [9] | [10] | [11] | [12]

NC(=O)c1ncn([C@@H]2O[C@H](CO)[C@@H](O)[C@H]2O)c1N
inactive: [1] | [2] | [3] | [4] | [5] | [7] | [8] | [9] | [10] | [11] | [12]

COC(=O)C1=C(C)NC(C)=C(C(=O)OC)C1c1ccccc1[N+](=O)[O-]
active: [2] 21.7 µM
inactive: [1] | [3] | [4] | [5] | [9] | [10] | [12]

CCC(=O)Nc1ccc(O)cc1
inactive: [1] | [2] | [3] | [4] | [5] | [6] | [8] | [9] | [10] | [11] | [12]

C[C@]12C[C@H](O)[C@H]3[C@@H](CCC4=CC(=O)CC[C@@]43C)[C@@H]1CC[C@@H]2C(=O)CO
inactive: [1] | [2] | [3] | [4] | [5] | [7] | [8] | [9] | [10] | [11] | [12]

CC(=O)CCC(=O)O
inactive: [1] | [2] | [3] | [5] | [6] | [7] | [8] | [9] | [10] | [11] | [12]

CC(C)(C)C(=O)NCCCC(=O)O
inactive: [1] | [2] | [3] | [4] | [5] | [7] | [8] | [9] | [10] | [11] | [12]

CCn1cc(C(=O)O)c(=O)c2cnc(N3CCNCC3)nc21
inactive: [1] | [2] | [3] | [4] | [5] | [6] | [8] | [9] | [10] | [12]

O=S(=O)(O)c1cc(I)c(O)c2ncccc12
inactive: [1] | [2] | [3] | [4] | [5] | [6] | [8] | [9] | [10] | [12]

CCN(CC)CCNC(=O)c1cc(Cl)c(N)cc1OC
inactive: [1] | [2] | [3] | [4] | [5] | [6] | [7] | [9] | [10] | [12] | [13] | [14] | [15] | [16] | [17] | [18]

C[C@H](N)[C@H](O)c1cccc(O)c1
inactive: [1] | [2] | [3] | [4] | [5] | [7] | [8] | [9] | [10] | [11] | [12]

CC(O)CN(CCN(CC(C)O)CC(C)O)CC(C)O (centres undefined)
inactive: [1] | [2] | [3] | [5] | [6] | [7] | [8] | [9] | [10] | [11] | [12]

NC(=O)NC(=O)Cc1ccccc1
inactive: [1] | [2] | [3] | [5] | [6] | [7] | [8] | [9] | [10] | [12]
